gsp ag: gsp mutant agonism; gsp mutant cells, cAMP HTRF, 30 min; Potency, µM (highest dose often 76.9 µM), for the others: top-dose activation (cAMP increase), usual class: activators; 340,000 compounds, 0.13% hits; AID 624287; active = well fitted activation curve with a large enough effect; inconclusive = small, poorly fitted or top-dose-only effect, or another doubt; inactive = no such curve, though single readings can be large or run the other way; cell line not stated here;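 note: phosphodiesterase inhibitor Ro 20-1724 added with compounds to block cAMP breakdown; potency is the fitted concentration of half-maximal effect; nearly all actives have a fitted effect of over 60% in size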
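Cells in DMEM/10% FBS with G418 were pretreated with compounds in DMSO plus […] (300 uM stock) for 30 min at 37C. cAMP was measured by HTRF (cAMP-d2 plus anti-cAMP antibody-K) after 30 min at room temperature.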
a7 integrin act: activators of alpha7 integrin expression for muscular dystrophy; Potency, µM (doses to about 38.3 µM), for inactives: at the top dose activation, hits mostly activators; AID 624291; alpha7betagal myoblasts, beta-gal FDG fluorescence, 48 h; 350,000 compounds, 0.064% hits;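 note: potency is the fitted concentration of half-maximal effect; 100% = response of the positive control SU9516; nearly all actives have a fitted effect of over 60% in size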
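Alpha7betagal+/- myoblasts (passage 13) were plated 16-24 hr, then exposed to compounds (1:260 dilution of DMSO stock) for 48 hours at 37C. After MPER lysis, β-galactosidase reporter activity was read as FDG fluorescence (ex 480/em 540) after 30 minutes.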
RXFP1 ag: RXFP1 (human) receptor agonism | Q9HBX9 | HEK293T-RXFP1 cAMP TR-FRET, 30 min; response scale: percent of porcine relaxin response, buffer zero | Potency, µM (top dose mostly 57.5 µM), for inactives: top-dose activation, usual class: activators | 370,000 compounds, 0.3% hits; note: potency is the fitted concentration of half-maximal effect; % is set by controls: 0 for no effect and ±100 for the full control effect; nearly all actives have a fitted effect of over 60% in size
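HEK293 cells stably expressing RXFP1, treated 30 min at 37C with compounds plus PDE4 inhibitor Ro 20174; cAMP measured by HTRF TR-FRET. Normalized to buffer and 29 nM porcine relaxin; EC50 by Hill fit.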
gsp antagonist: antagonizes gsp, the McCune-Albright syndrome mutation; 340,000 compounds, 0.4% hits; AID 624288; gsp-mutant cells, cAMP HTRF, 30 min; Potency, µM (titrated, usually from 76.9 µM), inactives show at the highest dose activity change, negative = inhibition, hits mostly inhibitors; calls by dose curve; cell line not stated here;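 note: intracellular cAMP measured with PDE inhibitor Ro 20-1724 present during compound exposure; potency is the fitted concentration of half-maximal effect; % is set by controls: 0 for no effect and ±100 for the full control effect; nearly all actives have a fitted effect of over 65% in size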
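G418-selected cells were plated in DMEM/10% FBS for 16-24 h at 37C, then treated with compounds plus the PDE inhibitor […] (300 uM solution added) for 30 min at 37C. Intracellular cAMP was measured by HTRF after 30 min lysis at room temperature.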
RXFP1 antag: RXFP1 (human) relaxin receptor antagonism; Q9HBX9; HEK293-RXFP1, relaxin-stimulated cAMP HTRF, 30 min; active compounds read low; activity change, negative = inhibition, % at 57.5 µM; 350,000 compounds, 0.59% hits; AID 1259400;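 active = activity change of -60% or lower, but not beyond a set lower limit; inconclusive = change between -60% and -40%, or beyond the set limit; inactive = change above -40%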; note: % is set by controls: 0 for no effect and ±100 for the full control effect
S-ASM inh: inhibitors of human secretory acid sphingomyelinase | placental ASM, HMU-PC fluorogenic substrate, 60 min | Potency, µM (top dose mostly 57.5 µM), for the others: top-dose activity change, negative = inhibition, usual class: inhibitors | 340,000 compounds, 0.006% hits | AID 504937; note: potency is the fitted concentration of half-maximal effect
Target sequence (P17405 47-631 limits assumed): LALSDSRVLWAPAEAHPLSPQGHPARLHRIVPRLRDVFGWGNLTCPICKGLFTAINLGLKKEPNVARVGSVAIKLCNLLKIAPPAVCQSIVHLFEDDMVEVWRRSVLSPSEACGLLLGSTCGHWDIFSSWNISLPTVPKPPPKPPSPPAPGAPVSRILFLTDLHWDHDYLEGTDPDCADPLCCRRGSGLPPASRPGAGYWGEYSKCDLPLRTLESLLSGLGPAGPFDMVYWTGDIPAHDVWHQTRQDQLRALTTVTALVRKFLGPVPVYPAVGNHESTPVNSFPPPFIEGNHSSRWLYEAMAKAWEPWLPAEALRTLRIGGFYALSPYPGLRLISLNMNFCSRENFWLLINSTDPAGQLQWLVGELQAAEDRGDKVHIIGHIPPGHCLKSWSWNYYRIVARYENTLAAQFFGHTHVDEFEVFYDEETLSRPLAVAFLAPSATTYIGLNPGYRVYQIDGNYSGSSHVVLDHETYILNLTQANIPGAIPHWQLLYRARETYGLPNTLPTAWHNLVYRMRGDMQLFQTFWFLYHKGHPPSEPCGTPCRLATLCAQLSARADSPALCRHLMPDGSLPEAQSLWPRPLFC
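Human placenta-derived ASM preincubated with compound 10 min at room temperature, then reacted with 9 uM (final) fluorogenic HMU-PC substrate for 60 min at 37 C. Stop solution raises pH to 10; fluorescence read at Ex 386/Em 447 nm.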
* marks the source's active call; other numbers are inactive results; i = inactive; ? = inconclusive; . = no result given; [ ] = dose if it differs, or a comment. An excerpt weighted towards active compounds, which were near 1.1% of everything screened. Unless noted, calls come from the whole dose curve; as a rule, active = well fitted curve in the direction sought with a large enough effect; inconclusive = small, poorly fitted or top-dose-only effect, or another doubt; inactive = no such curve, though single readings can be large; an effect the other way counts as inactive or inconclusive.

SMILES | gsp ag | a7 integrin act | RXFP1 ag | gsp antagonist | RXFP1 antag | S-ASM inh
COc1ccc(NC(=O)c2ccc(-c3ccc([N+](=O)[O-])cc3)o2)cc1OC | 8% | -6% | 6% | 35µM* | -17 | -14%
CCOC(=O)c1cnn2c(C(F)(F)F)cc(-c3ccc(Br)cc3)nc12 | . | . | -1% | . | -14 | .
CN(CCCNC(=O)CSc1cc(=O)n(C)c2cc(Cl)ccc12)Cc1ccccc1 | 18µM* | -36% | 11% | 0% | 17 | -1%
CCOC(=O)c1c(C)[nH]c(C(=O)COC(=O)CNS(=O)(=O)c2ccc(C)cc2)c1C | -17% | 0% | 2% | 32µM* | -10 | -10%
O=C(O)c1ccc(N=N/C(=N\Nc2ccc(C(=O)O)cc2)c2ccccc2)cc1 | -1% | 2% | -3% | -5% | . | 40%
C[C@@H]1CN([C@H](C)CO)C(=O)CCCn2cc(nn2)CO[C@H]1CN(C)C(=O)Nc1cccc(Oc2ccccn2)c1 | 11% | 26% | . | . | -10 | .
CC(C)(C)Nc1c(-c2ccc(O)cc2)nc2ccc(Cl)cn12 | -14% | 22% | 0% | 2% | -8 | 57%
COc1ccc(Nc2nc(-c3sc(C)nc3C)cs2)cc1 | 4% | 0% | 0% | 11% | -61* | -7%
COc1cc(OC)nc(O[C@H](C(=O)O)C(OC)(c2ccccc2)c2ccccc2)n1 | . | . | . | . | -21 | .
CSc1ncc(C(=O)Nc2c(C)cccc2C)c(-c2ccccc2)n1 | . | . | ? | . | 2 | .
COc1ccccc1Nc1c2c(nc3ccc(NC(=O)c4cccc(F)c4)cc13)CCCC2 | . | . | -1% | . | -75* | .
Cc1ccc(S(=O)(=O)Oc2cccc(/C=N/Nc3ccc(C(=O)O)cc3)c2)cc1 | 6% | 8% | 0% | -27% | -62* | -1%
COc1ccc(N=C2NC(=O)/C(=C/c3ccco3)S2)cc1 | -14% | -11% | -1% | -19% | -10 | -1%
CCOC(=O)c1nnc(-c2ccc(C)cc2)nc1Sc1ccc(Cl)cc1 | -11% | 18% | 0% | -13% | -1 | -2%
COC(=O)c1ccccc1NC(=O)CCS(=O)(=O)c1nc(-c2ccc3c(c2)OCO3)cc(C(F)(F)F)n1 | . | . | 11% | . | -63* | .
O=C(Nc1ccccc1C(=O)Nc1nnc(C(F)(F)F)s1)c1ccccc1Cl | -11%[15.4 µM] | -82% | 2% | 32µM* | -27 | 6%
CN1C(=O)/C(=C/c2ccccc2Cl)Sc2ccc(C(=O)N3CCCC3)cc21 | 1% | -42% | -1% | 32µM* | -15 | -6%
CN(c1ccccc1)S(=O)(=O)c1ccc(NC(=O)c2ccc(-c3ccccc3)cc2)cc1 | 25% | -40% | 1% | 7% | -31 | 0%
Cc1ccc(NS(=O)(=O)c2cc(NC(=O)c3ccc4c(c3)NC(=O)CS4)ccc2C)c(C)c1 | 5%[15.4 µM] | 0% | -1% | -19% | -63* | ?
Cc1cccc(CS(=O)(=O)c2ncc(Cl)c(C(=O)Nc3c(C)cccc3C)n2)c1 | 7% | -64% | 1% | -14% | -96* | -2%
O=C1CCN(C(=O)c2cccs2)c2ccccc21 | -1%[15.4 µM] | -27% | 1% | 10% | -7 | -4%
O=C1CC[C@H](C(=O)N2CCCCC2)N1 | . | . | . | . | -10 | .
CN(C)CCNc1nc2sc3c(c2c(=O)n1-c1ccccc1)CCCCC3 | 6%[15.4 µM] | -60% | 1% | 10% | -36 | 0%
CCc1sc(C(=O)Nc2ccc3c(c2)OCO3)cc1C | -9%[15.4 µM] | 16% | . | -4% | -63* | -1%
COc1ccc(CNC(=O)N2[C@H]3CC[C@@H]2C=C(c2ccc(F)cc2OCc2ccccc2)C3)cc1OC | -32% | 27% | . | . | 12 | .
SMILES | gsp ag | a7 integrin act | RXFP1 ag | gsp antagonist | RXFP1 antag | S-ASM inh
CO/N=C/c1ccc(N2CCN(C(=O)c3cccc(C(F)(F)F)c3)CC2)c([N+](=O)[O-])c1 | -2% | -59% | -1% | ? | -10 | -18%
COc1cccc2c1C(=O)c1c(O)c3c(c(O)c1C2=O)C[C@@](O)(C(=O)CO)C[C@@H]3O[C@H]1C[C@H](N)[C@H](O[C@@H]2CCCCO2)[C@H](C)O1 | . | . | . | . | -20 | .
Cc1snc(S(=O)(=O)/C(C#N)=N/Nc2cccc(C(F)(F)F)c2)c1C#N | 8% | 7% | 0% | 35µM* | -4 | ?
COC(=O)Cn1c(CN2CCN(C(=O)c3ccco3)CC2)nc2c1c(=O)n(C)c(=O)n2C | ? | 10% | 18% | -5% | 15 | -2%
COc1ccc(-c2cc(-c3cc(C)ccc3O)[nH]n2)cc1 | 26% | -24% | 1% | -19% | -100* | -13%
N#Cc1cc2c(=O)n3ccccc3nc2n(CCCN2CCOCC2)c1=O | 35µM* | -24% | 18% | 21% | 9 | i
CN(C)CCNc1nc2sc3c(c2c(=O)n1Cc1ccccc1)CCCCC3 | -4% | -75% | 0% | 7% | -92* | -6%
CCOC(=O)c1cc(S(=O)(=O)NCc2cccc(Cl)c2)[nH]n1 | . | . | 0% | . | -19 | .
CC(NC(=O)Cn1ncc(Cl)c(Cl)c1=O)C12CC3CC(CC(C3)C1)C2 (centres undefined) | 5% | -52% | 0% | ? | -100* | -1%
O=C(OCN1C(=O)c2ccccc2C1=O)c1cc(S(=O)(=O)N2CCOCC2)ccc1F | 3.2µM* | -7% | ? | -1% | 9 | 5%
CCN(CC)C(=O)Cn1cc(S(=O)(=O)CC(=O)NCc2ccc(F)cc2)c2ccccc21 | -3%[15.4 µM] | 28% | -2% | 8% | -19 | -2%
Cc1cccc2sc(NNC(=O)C3=COCCO3)nc12 | -5%[15.4 µM] | 27% | -2% | . | -61* | -1%
CCOC(=O)c1c(C2CC2)csc1NC(=O)COC(=O)CCS(=O)(=O)c1ccc(C)cc1 | 17%[15.4 µM] | -5% | -3% | -6% | -1 | 5%
Cc1ccc(S(=O)(=O)NC(C(=O)Oc2ccc3c(C)c(Cl)c(=O)oc3c2)c2ccccc2)cc1 (centres undefined) | 14% | 22% | 5% | 11% | . | i
COc1ccc(NC(=O)CSc2nnnn2C)cc1S(=O)(=O)N1CCCCC1 | -22%[15.4 µM] | -39% | 4% | 6% | -82* | 3%
O=C(COc1ccc2ccc(=O)oc2c1)Nc1cccc(S(=O)(=O)N2CCCCC2)c1 | ? | -1% | 6% | 28µM* | -8 | 23%
CCCCCn1c(N2CCCC2)nc2c1c(=O)n(C)c(=O)n2C | 7%[15.4 µM] | 7% | 9% | ? | -21 | -2%
CC(=O)c1cccc(NC(=O)Nc2ccc3c(c2)N(C)C(=O)CS3)c1 | -6% | ? | 1% | ? | -72* | -9%
COc1cc(NS(=O)(=O)c2ccc3c(c2)CC(=O)N3)cc(OC)c1OC | . | . | -1% | . | -6 | .
CCN(CC)CCCN(C(=O)c1ccco1)c1nc(-c2ccc(C)cc2)cs1 | 24% | -59% | 0% | 11% | -14 | 0%

Assay outcomes as filed in PubChem.
